Experimental data: paper PMC4336329 (PLoS ONE, 2015)
The whole screen tested about 310,000 compounds, of which about 14,000 (4.5%) showed an effect of 50% or more. The effect is printed as a negative number. The list comes from a sample in which strong results are over-represented; it also holds similar structures and randomly drawn compounds.

target: human ether-à-go-go-related gene (hERG) potassium channel (human, UniProt Q12809); experiment: primary screen, population patch clamp on CHO cells stably expressing hERG; higher = less effect of the substance
Sequence (Q12809 whole entry, looked up): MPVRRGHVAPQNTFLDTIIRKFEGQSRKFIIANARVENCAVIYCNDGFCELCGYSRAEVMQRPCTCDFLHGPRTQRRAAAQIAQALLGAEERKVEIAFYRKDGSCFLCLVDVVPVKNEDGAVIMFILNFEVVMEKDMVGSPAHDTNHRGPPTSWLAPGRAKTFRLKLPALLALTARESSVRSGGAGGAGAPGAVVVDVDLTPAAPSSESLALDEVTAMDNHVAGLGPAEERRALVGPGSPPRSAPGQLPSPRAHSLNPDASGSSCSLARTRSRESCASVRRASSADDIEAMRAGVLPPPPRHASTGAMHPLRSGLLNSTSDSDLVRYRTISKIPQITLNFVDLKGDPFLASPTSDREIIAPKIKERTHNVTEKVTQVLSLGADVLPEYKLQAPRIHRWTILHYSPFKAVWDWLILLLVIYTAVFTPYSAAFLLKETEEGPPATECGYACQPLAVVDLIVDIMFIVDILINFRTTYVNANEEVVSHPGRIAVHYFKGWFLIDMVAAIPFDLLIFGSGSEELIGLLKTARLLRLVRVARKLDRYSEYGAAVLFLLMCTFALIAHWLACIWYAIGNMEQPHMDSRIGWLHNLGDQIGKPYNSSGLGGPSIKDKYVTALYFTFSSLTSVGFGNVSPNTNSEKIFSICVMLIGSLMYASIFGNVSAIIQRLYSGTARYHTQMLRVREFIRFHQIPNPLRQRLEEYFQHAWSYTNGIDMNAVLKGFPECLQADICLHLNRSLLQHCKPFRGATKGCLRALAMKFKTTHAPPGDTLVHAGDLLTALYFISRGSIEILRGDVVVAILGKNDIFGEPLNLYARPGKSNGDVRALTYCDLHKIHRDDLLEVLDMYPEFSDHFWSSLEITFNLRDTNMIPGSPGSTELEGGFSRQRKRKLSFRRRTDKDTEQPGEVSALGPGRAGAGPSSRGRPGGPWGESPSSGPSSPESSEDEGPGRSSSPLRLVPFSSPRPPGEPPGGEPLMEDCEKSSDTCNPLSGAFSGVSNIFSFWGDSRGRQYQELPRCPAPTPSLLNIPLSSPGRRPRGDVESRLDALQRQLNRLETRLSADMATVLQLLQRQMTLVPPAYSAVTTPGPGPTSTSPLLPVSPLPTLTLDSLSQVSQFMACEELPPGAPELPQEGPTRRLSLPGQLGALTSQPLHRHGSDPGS
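Further: peak tail current of the secondary pulse compared with the same well before compound.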

Row | Compound | hERG current change (%, negative = inhibition) at 10uM
1 | CN1CCN(CC(O)(c2ccc(Cl)cc2)c2ccc(Cl)cc2)CC1 | -73.3%
2 | Cc1cccc(C)c1NC(=O)CSc1nnc(CCCCCNC(=O)OC(C)(C)C)o1 | -17.8%
3 | CCCN1C(=O)/C(=c2\sc3nc(=O)c(Cc4ccc(C)cc4)nn3c2=O)c2ccccc21 | 21.2%
4 | CCC(=O)Nc1cccc(C(=O)/C=C/c2cccs2)c1 | -3.34%
5 | COc1ccc(/C=N\NC(=O)c2ccc(=O)[nH]n2)cc1O | 18.4%
6 | C=CCOc1ccc(Br)cc1CNCCCN1CCOCC1.Cl | -27.7%
7 | O=C(NCCC1=CCCCC1)C1CCCN(S(=O)(=O)c2ccccc2)C1 (stereo not drawn) | 6.97%
8 | CCCN1C2=NCCN2c2cc(C)c(C)cc21.Cl | -30.7%
9 | Cc1cccc(-n2nnc(C(=O)NCc3ccccn3)c2N)c1 | 0.598%
10 | CC1(C)Cc2c(sc3nc(-c4cccs4)n(N)c(=O)c23)CO1 | -22.5%
11 | O=C(Nc1cccc([N+](=O)[O-])c1)C1CCN(C(=O)Cc2ccccc2)CC1 | -43.3%
12 | COc1cccc(CNC(=O)c2nnn(CC(=O)Nc3ccc(Br)cc3)c2N)c1 | 17.5%
13 | CC(/C=C/c1ccccc1)=N/NC(=O)c1cc([N+](=O)[O-])cc([N+](=O)[O-])c1 | 8%
14 | COc1ccc(N2CCN(C(=O)CCc3nc(-c4ccc(C)cc4)no3)CC2)cc1 | -14.1%
15 | CC1CCCN(C(=O)CN2CCC(c3nc4ccc(Cl)cc4[nH]3)CC2)C1 (stereo not drawn) | -67.8%
16 | CCCCn1c(SCC(=O)c2ccccc2)nc2ccsc2c1=O | 1.38%
17 | CC(=O)c1cccc(NC(=O)NCc2ccco2)c1 | -2.14%
18 | NC(=O)CN1CCN(CCN2C(=O)c3cccc4cccc(c34)C2=O)CC1 | -5.61%
19 | CCCN1CCN(c2nc(-c3cccs3)nc3ccccc23)CC1 | -68.6%
20 | CCCNC(=O)c1nn2c(C(F)(F)F)cc(-c3ccccc3)nc2c1Cl | -4.1%
21 | OC(COCc1cccs1)CN1CCN(c2cccc(C(F)(F)F)c2)CC1 (stereo not drawn) | -69.6%
22 | CCN(CC)CCCOC(=O)c1ccc(OC)cc1O.Cl | -40.9%
23 | O=C(Cn1nnc(-c2ccc(CN3CCOCC3)cc2)n1)NC1CCCCC1 | -12.4%
24 | CC(CNC(=O)c1ccc(C#N)cc1)NC(=O)c1ccc(C#N)cc1 (stereo not drawn) | -76.6%
25 | O=C(CNC(=O)c1sc2ccccc2c1Cl)OCc1ccccc1 | 3.28%

Row | Compound | hERG current change (%, negative = inhibition) at 10uM
26 | Cc1csc(SCC(=O)NC23CC4CC(CC(C4)C2)C3)n1 | -20.5%
27 | CN(C)CCCN(C(=O)c1ccc(S(=O)(=O)N2CCCCC2)cc1)c1nc2cc3c(cc2s1)OCO3.Cl | -70.4%
28 | O=C(c1ccc(F)cc1)N1CCN(c2ncccn2)CC1 | -1.2%
29 | O=C(CN1CCN(C(=O)N2CCOCC2)CC1)Nc1ccc(Br)cc1 | -72.5%
30 | Cc1ccc2nc(SCC(=O)Nc3cccc([N+](=O)[O-])c3)[nH]c2c1 | -11.7%
31 | COc1ccc(COC(=O)C2CC(=O)N(Cc3ccc(C)cc3)C2)cc1 (stereo not drawn) | -58.3%
32 | O=C(c1ccco1)N1CCN(S(=O)(=O)c2ccc(Oc3ccccc3)cc2)CC1 | -31.5%
33 | Cc1c(NS(=O)(=O)c2cccc(C(=O)Nc3ccccc3)c2)c(=O)n(-c2ccccc2)n1C | -11%
34 | Cc1nn2c(NCC(C)C)c3c(nc2c1-c1ccccc1)CCC3 | 4.8%
35 | CNC(=O)c1ccccc1Sc1ccccc1C#N | 19.1%
36 | O=C(O)/C=C\C(=O)N1CCc2ccccc21 | 27.9%
37 | C=CCc1ccc(OCC(O)CN2CCc3ccccc3C2)c(OC)c1.Cl (stereo not drawn) | -68.8%
38 | C=CCn1c(SCC(=O)Nc2c(C)n(C)n(-c3ccccc3)c2=O)nc2scc(-c3ccccc3)c2c1=O | -56%
39 | O=C(Nc1cc([N+](=O)[O-])ccc1N1CCCC1)c1ccco1 | -34.5%
40 | COc1ccc(-c2noc(C3CCCN(C(=O)c4ccc(F)cc4)C3)n2)cc1 (stereo not drawn) | -35.3%
41 | Cc1ccc2cc(CNCCc3ccccc3C)c(=O)[nH]c2c1 | -69.7%
42 | CC(=O)C12CCCCC1CC1C3CC(C)C4(O)CC(=O)CCC4(C)C3CCC12C (stereo not drawn) | 21.8%
43 | COc1ccc(NS(=O)(=O)c2cccc(C(=O)NCCCN3CCOCC3)c2)cc1 | 5.96%
44 | COc1cc(NC(=O)NCC2CCN(Cc3ccccc3C)CC2)cc(OC)c1OC | -2.71%
45 | CN1CCN(CC(O)COc2ccc(OCC(O)CN3CCN(C)CC3)cc2)CC1 (stereo not drawn) | -7.27%
46 | COc1cc2cc(C(=O)NCCc3ccccc3)[nH]c2cc1OC | 19.2%
47 | Cc1nn(-c2cc(Cl)ccc2Cl)c(C)c1C(=O)O | 13.2%
48 | Clc1ccc(C2=CSC3=NCCN23)c(Cl)c1.[Br-] | -59.4%
49 | CCCC/C(O)=C1\C(=O)CC(C)(C)CC1=NCCCCCC(=O)O | 7.59%
50 | COc1c2ccccc2c(OC)c2ccccc12 | 12.9%

Row | Compound | hERG current change (%, negative = inhibition) at 10uM
51 | Cc1cc(N2CCN(C(=O)c3ccco3)CC2)n2ncnc2n1 | -30.3%
52 | Cc1ccc(C(=O)N/C(=C\c2cccnc2)c2nc3ccccc3[nH]2)cc1 | -19.7%
53 | CC1CCCN(CC(=O)Nc2ccc(S(=O)(=O)N3CCCCCC3)cc2)C1 (stereo not drawn) | -66.8%
54 | COc1ccc(-c2nnc(SCC(=O)N3CCOCC3)o2)cc1 | -1.92%
55 | CC(=O)/C(C[N+]1(C)CCCCC1)=N\O.[I-] | 16.4%
56 | CCOc1ccc(C(=O)OCC(=O)NC2CCCC2)cc1OCC | 8.34%
57 | COc1ccc(NC2=CC(=O)CC(C)(C)C2)cc1 | 7.6%
58 | CCOC(=O)c1c(-c2ccccc2)oc2cc(Br)c(O)cc12 | 3.65%
59 | CS(=O)(=O)N1CCN(c2ccccc2NC(=O)c2cc(Br)ccc2Cl)CC1 | -30.3%
60 | COCCn1cc(C(=O)NCc2ccco2)c2c3ccccc3n(C)c2c1=O | -20.6%
61 | COc1ccc(CN2CCCC(C(=O)Nc3cccc(-n4cccn4)c3)C2)c(F)c1 (stereo not drawn) | -30.3%
62 | Cl.O=C(NCCCN1CCOCC1)c1c(O)c2ccccc2[nH]c1=O | -47.9%
63 | CC(=O)c1ccc(N(CC(=O)NC2CCCCC2)C(=O)CNC(=O)c2ccco2)cc1 | -7.74%
64 | Cc1ccc(OC(=O)c2cccc(S(=O)(=O)N3CCN(C)CC3)c2)c(Br)c1 | -19.5%
65 | Cc1n[nH]c(=S)n1/N=C/c1ccc(OCc2ccc(Cl)cc2Cl)cc1 | 11.1%
66 | COc1cc(CN2CCC(C(=O)NCC(C)(C)CN(C)C)CC2)ccc1OCc1ccccc1.O=C(O)C(=O)O | 13.6%
67 | O=C(c1ccc(Cl)cc1)C1CCCN(Cc2cccn2-c2cccnc2)C1 (stereo not drawn) | -42%
68 | COc1ccc(/C(N)=N/OC(=O)c2ccc(C)c([N+](=O)[O-])c2)cc1OC | 10.1%
69 | CCCS(=O)(=O)N1CCCC(C(=O)N2CCC(Cc3ccccc3)CC2)C1 (stereo not drawn) | -19.9%
70 | O=C(NCc1cccc(Br)c1)C1CC2Cn3c(nc4ccccc43)C2N1Cc1ccccc1 (stereo not drawn) | -74.2%
71 | O=C(COC(=O)Cc1ccsc1)NCc1ccc(Cl)cc1 | 10.6%
72 | O=C(O)CCCCCNC(=O)CSc1nnc(-c2ccco2)n1-c1ccccc1 | 11.9%
73 | S=C(NCc1ccco1)N1CCN(Cc2ccco2)CC1 | 1.76%
74 | CCOC(=O)c1sc(NC(=O)COc2ccc3c(c2)OCO3)nc1C | 7.47%
75 | Cc1cccnc1NC(=O)c1ccc(Br)o1 | 32.6%

Row | Compound | hERG current change (%, negative = inhibition) at 10uM
76 | Cc1cc2nc(CCN3CCOCC3)n(S(=O)(=O)c3ccc(C(C)(C)C)cc3)c2cc1C | -3.7%
77 | Cc1ccc(NC(=O)C2CSC3(C)CCC(=O)N23)cc1S(=O)(=O)N1CCCCCC1 (stereo not drawn) | -55.4%
78 | CCOC(=O)/C=C/C(=O)OCc1csc(CC(=O)Nc2ccccc2C)n1 | -1.99%
79 | N#Cc1ccccc1Cn1cc(C(=O)c2ccccc2F)c2ccccc21 | 4.67%
80 | CCN1C(C(=O)c2ccccc2)=C(Nc2ccccc2C)c2ccccc2S1(=O)=O | -4.84%
81 | Cc1nc2ccccc2c(=O)n1Cc1ccco1 | -7.41%
82 | CS(=O)(=O)Nc1ccc2c(c1)ncn2CCc1ccccc1 | -26.4%
83 | CC(=O)C(Sc1nn(C)c(=S)s1)C(=O)Nc1ccccc1 (stereo not drawn) | 3.73%
84 | Br.Cc1ccc(Nc2nc(-c3c(C)nc4ccccn34)cs2)cc1 | -62.7%
85 | c1cncc(CNc2nc(-c3cccnc3)nc3ccccc23)c1 | -25.3%
86 | Cc1cc(N2CC(C)OC(C)C2)n2cc(-c3ccccc3)nc2n1 (stereo not drawn) | -61.7%
87 | Cc1nc2cc(-c3cccc(F)c3)nn2c(C)c1CCC(=O)NC(C)c1ccc2c(c1)OCCO2 (stereo not drawn) | -44.6%
88 | CN1CCN(NC(=O)c2cc(-c3ccccn3)nc3ccccc23)CC1 | 14%
89 | O=[N+]([O-])c1cccc(N(CC(O)CN2CCCC2)S(=O)(=O)c2ccccc2)c1 (stereo not drawn) | -62.4%
90 | Cc1cc(C)cc(NC(=O)C(OC(=O)c2ccc(O)cc2)c2ccccc2)c1 (stereo not drawn) | -15.2%
91 | CCOC(=O)c1ccc(N2Cc3ccccc3C2=N)cc1 | -61.3%
92 | CC(C)COc1ccc(C(=O)OCCN2CCOCC2)c(O)c1.Cl | -25.2%
93 | CC(=O)N1CCN(c2ccccc2NC(=O)c2cc(Br)ccc2Cl)CC1 | -66.6%
94 | O=C(c1ccc(-n2c(SCc3cc(F)ccc3F)nc3ccccc3c2=O)cc1)N1CCOCC1 | 8.7%
95 | COC(=O)CNC(=O)c1ccc(C)s1 | -0.614%
96 | CCOc1ccc(/C=N/NC(=O)C2(O)c3ccccc3-c3ccccc32)cc1 | 4.13%
97 | CCN(CC(=O)Nc1ccccc1C(F)(F)F)C(=O)CCOc1ccc(C)cc1 | -13.1%
98 | Cc1cc(N2CCCCC2)nc2ccccc12 | -9.74%
99 | Cl.OC(COCC1COc2ccccc2O1)CN1CCCCC1 (stereo not drawn) | -43.6%
